Consider 85 compounds from PubChem BioAssay AID504766 (The Scripps Research Institute Molecular Screening Center, 2011).

Hit rate of the full screen: of about 340,000 compounds, about 3,400 (1%) were called active. The full list was thinned out, with actives kept by preference. Unmarked numbers belong to inactive results.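 The calls were made as follows: active = inhibition above the mean over all tested compounds plus 3 SD (cut at about 4.2% in these data); inactive = the rest.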

Chain of Nuclear receptor subfamily 0 group B member 1 (Homo sapiens) (P51843 207-470 limits assumed): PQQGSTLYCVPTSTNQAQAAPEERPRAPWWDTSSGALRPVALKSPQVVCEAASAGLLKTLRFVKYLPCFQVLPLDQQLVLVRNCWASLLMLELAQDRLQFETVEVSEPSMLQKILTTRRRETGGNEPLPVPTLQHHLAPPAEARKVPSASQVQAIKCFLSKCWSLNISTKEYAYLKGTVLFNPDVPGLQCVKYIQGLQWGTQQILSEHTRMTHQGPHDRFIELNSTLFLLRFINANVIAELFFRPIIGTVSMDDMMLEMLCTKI

The assay has as its target Nuclear receptor subfamily 0 group B member 1 (Homo sapiens) (UniProt P51843). As to the kind of experiment: DAX1 (NR0B1) inhibitors, primary screen, cell-based, HEK293, Gal4-DAX1, luciferase luminescence (AID 504766).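 Also: 0% = DAX1-transfected cells with DMSO and 100% = empty-vector control cells with DMSO; inhibition shows as a rise in luminescence from relieved DAX1 repression.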 The conditions noted are these: HEK293 Gal4-DAX1 luciferase reporter, at 6.75 µM, active compounds read high.
Take `c1c2c(cc3sc(N4CCCCC4)nc13)OCCO2`: the inhibition is -5.28%. Turning to `N#Cc1ccc(C2N=C(c3ccccc3)NO2)cc1` (stereo not given), the inhibition is 4.58% (active). To `C[C@H]1CN([C@@H](C)CO)C(=O)CCCn2cc(nn2)CO[C@@H]1CN(C)S(=O)(=O)c1ccccc1C#N` belongs 0.36%; to `C#CCN(C[C@@H]1[C@@H](OC(=O)NC2CC2)[C@@H](OC(=O)NC2CC2)Cn2c(=O)ccc(=O)n21)S(=O)(=O)c1ccc(C)cc1`, -0.06%; to `CCOc1ccc(S(=O)(=O)NCCC(=O)NNC(=O)c2ccc(F)cc2)cc1`, 1.04%. On to `CN1CCN(C(=O)CCc2nc(-c3ccc(Cl)cc3)no2)CC1`, for which the inhibition is 5.55% (active). Consider `O=C(Cn1c(=S)nc2ccccn21)N1CCc2ccccc2C1`, for which the inhibition is 1.21%. To `Cc1cc(OCC(=O)Nc2nccs2)c2c(C)c(C)c(=O)oc2c1` belongs 0.98%; to `O=C(Nc1cccn(Cc2ccccc2Cl)c1=O)NC1CCCCC1`, -1.6%; to `Cc1cccc(C)c1NC(=O)CNC(=O)c1ccc(N2CCOCC2)c([N+](=O)[O-])c1`, 0.52%. As for `N#CCCN(C(=S)Nc1ccc(Cl)c(Cl)c1)C1CCCCC1`, the inhibition is -0.53%. On to `COc1cccc(OCC(=O)NCCS(=O)(=O)N2CCN(c3ccccc3)CC2)c1`, for which the inhibition was 0.69%. Turning to `CC(C)(C)NC(=O)C(=O)NN=C1CCCCCCC1`, the inhibition is 6.84% (active). On to `CCN1CCCC1CNC(=O)c1ccc2c(c1)NC(=O)/C(=C\c1ccccc1F)S2` (stereo not given), for which the inhibition is 1.21%.

In the case of `O=C(/C=C\c1ccc2c(c1)OCO2)NC1(C(=O)Nc2ccc3c(c2)OCCO3)CCCCC1`, the inhibition is -0.83%.

`CCOc1ccc(NS(=O)(=O)c2ccc(C(=O)NCC3CCCO3)cc2)cc1` (stereo not given): the inhibition is 0.78%. The figure for `O=C(NCCCn1ccnc1)c1ccccc1F` is 1.27%; for `N#Cc1c(C(F)(F)F)cc(-c2ccc(Cl)cc2)nc1SCC(=O)O` it is 4.58% (active); for `C=CCOc1ccccc1CNn1c(C)n[nH]c1=S` it is 0.12%. On to `COC(=O)N(C)C[C@@H]1OCc2cnnn2CCCC(=O)N([C@@H](C)CO)C[C@@H]1C`, for which the inhibition is 1.06%. For the compound `CCOC(=O)C(=Cc1ccccc1)C(=O)c1ccccc1`, the inhibition was -1.17%. For the compound `CCC(C)(C)NC(=O)C(c1ccc(O)cc1)N(C(=O)Cn1nnc2ccccc21)c1ccc(NC(C)=O)cc1` (stereo not given), the inhibition is 0.14%.

Regarding `O=C(CN1CCCSc2ccccc21)N1CCN(S(=O)(=O)c2cccc(F)c2)CC1`, the inhibition was -0.31%. As to `C[C@@H]1CN([C@H](C)CO)C(=O)CCCn2cc(nn2)CO[C@H]1CN(C)S(=O)(=O)c1ccc(Oc2ccccc2)nc1`, the inhibition was 0.73%. Take `O=C(NN=Cc1ccc2c(c1)CCC2)c1ccccc1O`: the inhibition is 2.24%. Take `CCCN(C(=O)CSc1nnc(N)s1)c1c(N)n(Cc2ccccc2)c(=O)[nH]c1=O`: the inhibition is -2.02%. For the compound `CCc1ccccc1NC(=O)CN(c1ccc(OC)cc1OC)S(=O)(=O)c1ccccc1[N+](=O)[O-]`, the inhibition is 5.44% (active).

Turning to `COc1ccc(-n2nc(C(=O)NCC(=O)N3CCN(c4ccccc4OC)CC3)c3ccccc3c2=O)c(OC)c1`, the inhibition was -1.07%. As for `COc1ccc(CN2C(=O)C(CC(=O)NC3CCCCC3)CC(C(=O)N3CCOCC3)=C2C)cc1` (stereo not given), the inhibition was 0.35%. To `COc1cc(C(=O)N2CCOC23CCN(Cc2ccccc2)CC3)cc(OC)c1OC` belongs 2.69%. `CC(=O)C1C(c2ccc(Cl)cc2)c2c(n[nH]c2C)CC1(C)O` (stereo not given): the inhibition is 5.48% (active). With `CCOC(=O)CSc1nccc(N(C)C)c1C#N`, the inhibition was 0.68%. Regarding `CC(=O)Nc1ccc2c3c(ccc([N+](=O)[O-])c13)CC2`, the inhibition is -0.19%. Regarding `O=C(C[C@H]1C[C@@H]2c3cc(NC(=O)C4CCC4)ccc3O[C@@H]2[C@H](CO)O1)NC1CCCCC1`, the inhibition was 1.37%. For the compound `CC(C)C(=O)N1c2ccccc2NC2=C(C(=O)CCC2)C1c1ccc(N(C)C)cc1` (stereo not given), the inhibition is 4.33% (active). Take `Cc1nc2cc3c(cc2s1)OCO3`: the inhibition is 5.8% (active).

Regarding `O=C(Nc1cc(S(=O)(=O)N2CCOCC2)ccc1Cl)c1cc(=O)c2ccccc2o1`, the inhibition is -1.1%. As to `CC(=O)Nc1ccccc1NC(=O)c1cc(C)cc(C)c1`, the inhibition is 0.39%. To `CC1(C)CC(=O)C=C(c2ccc(COC(=O)c3cc(F)cc(F)c3)cc2)C1=O` belongs -0.88%. For the compound `O=C(N/N=C/c1ccc([N+](=O)[O-])cc1)c1c[nH]c2ccccc12`, the inhibition is 5.39% (active). Consider `O=C(Nc1ncccc1O)c1ccc(C(=O)c2ccccc2)cc1`, for which the inhibition was 10.6% (active). To `CC(Sc1ncnc2c1cnn2-c1ccccc1)C(=O)Nc1ccc(N2CCOCC2)cc1` (stereo not given) belongs -0.48%; to `COc1ccc(-n2nc(C(=O)NCC(=O)N3CCCCCC3)c3ccccc3c2=O)cc1Cl`, -1.56%; to `COc1ccc(C(C(=O)NCC2CCCO2)N(C(=O)Cn2nnc3ccccc32)c2ccc(NC(C)=O)cc2)cc1OC` (stereo not given), -0.65%. Turning to `CNC(=O)c1ccc(CN(C)C(=O)c2cc(C3CC3)nc3c2cnn3C(C)C)cc1`, the inhibition is 0.25%. For `CCC(Oc1ccccc1)C(=O)OCC(=O)Nc1c(C)nn(-c2ccccc2)c1C` (stereo not given), the inhibition was 0.21%.

Consider `CCCCOC(=O)Nc1nnc(CC(=O)NCc2ccccc2)s1`, for which the inhibition is -0.2%. Turning to `COc1ccccc1CCNC(=O)c1cnccn1`, the inhibition is 0.75%. The figure for `O=S(=O)(c1ccccc1)N1CCc2ccccc21` is 5.18% (active).

For the compound `O=S(=O)(c1ccc2c(c1)OCCO2)N1CCc2ccccc21`, the inhibition was 0.28%. As to `Cn1ncc([N+](=O)[O-])c1C(=O)Nc1cc(Cl)ccc1Cl`, the inhibition is 1.05%. Take `Cc1ccc(S(=O)(=O)N2C[C@H]3n4c(=O)ccc(=O)n4C[C@H](OC(=O)NC4CCCC4)[C@@]3(O)C2)cc1`: the inhibition is 0.12%. On to `CC(=O)Nc1ccc(SCC(=O)NC(=O)c2ccc(Cl)cc2)cc1`, for which the inhibition is 0.53%. `C[C@H](CO)N1C[C@H](C)[C@@H](CN(C)C(=O)c2cccc(F)c2)Oc2cc(-c3cncnc3)ccc2S1(=O)=O`: the inhibition is 1.05%. `Cc1ccc(S(=O)(=O)N2C[C@]3(O)C[C@@H]4C(=O)N(c5ccccc5)C(=O)[C@@H]4C[C@]3(OC(=O)NC3CC3)C2)cc1`: the inhibition was -1.25%. The figure for `COc1cccc(NC(=S)NC(=O)c2c(Cl)c(C)nn2C)c1` is 4.28% (active); for `Cc1ccc(-c2ccc(C3=CC(=O)CC(C)(C)C3=O)cc2)cc1` it is 3.24%; for `COc1ccc(/C=C2\SC(=S)N(CCC(=O)N3CCOCC3)C2=O)cc1OC` it is -0.88%. In the case of `O=C(/C=C/c1cnc2ccccc2n1)NC1CCCCCC1`, the inhibition was 4.47% (active). For `COC(=O)c1sccc1NC(=O)c1csc2c1CCCC2`, the inhibition was 4.39% (active).

As to `Cc1cc2c(c(=O)n1C)C(C(C)C)C(C#N)=C(N)O2` (stereo not given), the inhibition is -0.55%. For `COc1cccc(CSc2nc3nc(C)cc(C)n3n2)c1`, the inhibition was 1.86%. On to `COc1ccc(CCNC(=O)CN(c2ccccc2)S(=O)(=O)c2ccccc2)cc1`, for which the inhibition is -1.2%. To `O=Cc1cn(CCOc2ccc(F)cc2)c2ccccc12` belongs -0.3%; to `O=C(CSc1ccc(Cl)cc1)NC1CC1`, 0.27%; to `CC(Sc1nnnn1C1CCCCC1)C(=O)O` (stereo not given), -0.46%. To `O=C(c1ccncc1)N1CCN(S(=O)(=O)c2cccc([N+](=O)[O-])c2)CC1` belongs 0.88%. To `O=C(CNC(=O)c1cc(=O)[nH]c2ccccc12)Nc1ccc(F)c(F)c1` belongs 7.53% (active).

Regarding `Cn1c(CCN2CCN(c3ccccn3)CC2)nc2cc(NS(=O)(=O)c3ccc(F)cc3)ccc21`, the inhibition was 0.29%. Turning to `COc1cc(/C=N/N2CCN(c3ccccc3)CC2)ccc1OC(C)=O`, the inhibition is -0.26%. `COc1ccc(C2Nc3ccccc3C(=O)N2c2ccc(F)cc2)cc1Cn1nnc2ccccc21` (stereo not given): the inhibition was -0.72%. Turning to `O=C(CN1CCN(c2ccccc2F)CC1)c1ccc2c(c1)OCO2`, the inhibition is -0.06%. For the compound `CN(C)CCNc1ccc(-c2n[nH]c(=O)c3ccccc23)cc1[N+](=O)[O-]`, the inhibition was 4.46% (active). As for `Cc1ccc(NC(=O)c2ccco2)cc1`, the inhibition is 7.13% (active).

Take `C[C@H]1CN([C@@H](C)CO)C(=O)CCCn2cc(nn2)CO[C@@H]1CN(C)S(=O)(=O)c1ccc(-c2ccccc2)cc1`: the inhibition was 0%. Turning to `C[C@H]1CN([C@@H](C)CO)S(=O)(=O)c2ccc(Br)cc2O[C@H]1CN(C)C(=O)c1cnccn1`, the inhibition is -0.34%. Turning to `CCN(CC)C(=O)C(C)N1c2cccc3cccc(c23)S1(=O)=O` (stereo not given), the inhibition was 0.49%. With `CCn1c(CNS(=O)(=O)c2ccc(Cl)cc2)n[nH]c1=S`, the inhibition is 0.01%.

Regarding `c1ccc2cc(OCCN3CCCC3)ccc2c1`, the inhibition was 0.12%.

Take `Nc1ccc(C(=O)Nc2ccccc2N)cc1`: the inhibition is 22.7% (active). As for `CCCOC(=O)Cc1c(O)c2ccccc2[nH]c1=O`, the inhibition is -0.26%.

On to `OCCC1CN(Cc2ccccc2-c2ccco2)CCN1Cc1ccsc1` (stereo not given), for which the inhibition is -0.73%. For `Cc1cccc(C(=O)C(O)(c2ccccc2)C2CCCCC2=O)c1` (stereo not given), the inhibition is 0.38%.

Turning to `C[C@@H]1CN([C@H](C)CO)C(=O)c2cc(-c3ccc(F)cc3)cnc2O[C@H]1CN(C)C(=O)c1ccc(F)cc1`, the inhibition is -1.22%.

`Cn1c(SCC(=O)Nc2cccc(NC(=O)c3cccs3)c2)nnc1-c1ccncc1`: the inhibition is -0.64%.

Usually inhibition stands for the change of the read-out against control, counted positive when it falls.
